This passage reports Potency and outcome results from PubChem BioAssay (Tox21).

The nature of assay [1]: qHTS assay for small molecules that induce genotoxicity in human embryonic kidney cells expressing luciferase-tagged ATAD5 (AID 651632). Further: nearly all actives have a fitted effect of over 15% in size. Further: potency means the concentration at half of the fitted maximal effect. The procedure, abridged: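 Luminescence read-out: after 16 hr compound exposure at 37C, ATAD5-luciferase HEK293T cells received Amplite, 30 min RT, then CCD imaging. A rise in signal marks genotoxic stress.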
Assay [2] is described as follows: qHTS assay for small molecules that induce genotoxicity in human embryonic kidney cells expressing luciferase-tagged ATAD5 - cell viability (AID 651634; calls by dose curve; further: nearly all actives have a fitted effect of over 25% in size; further: potency means the concentration at half of the fitted maximal effect). An outline of the steps:
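HEK293T ATAD5-luc cells, 2,000/well; compound 15.5 hr, 37C/5% CO2; CellTiter-Fluor 30 min, 37C; fluorescence read.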

Assay [3] can be described thus: qHTS assay for small molecule disruptors of the mitochondrial membrane potential - cell viability (AID 720634; calls by dose curve; further: nearly all actives have a fitted effect of over 20% in size; further: potency means the concentration at half of the fitted maximal effect). The procedure, abridged: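 Luminescence from CellTiter-Glo (ATP content) gave viability in HepG2 cells, read in the same wells as the MMP dye assay after 1 hr compound exposure at 37 C.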
Assay [4] in a line: qHTS assay for small molecule disruptors of the mitochondrial membrane potential (AID 720635). Further: potency means the concentration at half of the fitted maximal effect. The procedure, abridged:
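HepG2 cells (2,000/well) attached overnight at 37C, then took compound for 1 hr at 37C, 5% CO2. Mito-MPS dye was added for 30 min; fluorescence was read at 490/535 nm (monomers) and 540/590 nm (aggregates).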

A short description of assay [5]: qHTS assay to test for compound auto fluorescence at 590 nm (red) in HepG2 cells (AID 720674). The procedure, abridged: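 Intrinsic compound fluorescence in the red window (Ex/Em 540/590 nm) is measured in attached HepG2 cells exposed for 1 hr, DMSO vehicle as baseline, benchmarked to Rose Bengal sodium.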
The nature of assay [6]: qHTS assay to test for compound auto fluorescence at 535 nm (green) in HepG2 cells (AID 720675).
A short description of assay [7]: qHTS assay to test for compound auto fluorescence at 460 nm (blue) in HEK293 cells (AID 720678). Further: potency means the concentration at half of the fitted maximal effect. An outline of the steps: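 Triamterene serves as the blue fluorophore standard. Compound signal at 405/460 nm is read in HEK293 wells (2,000 cells, 10% dialyzed FBS) after overnight treatment at 37C.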
The nature of assay [8]: qHTS assay to test for compound auto fluorescence at 590 nm (red) in HEK293 cells (AID 720679). The procedure, abridged:
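We plated HEK293 cells in 10% dialyzed FBS medium, let them adhere for 4-5 hr, then added 23 nL compound. Overnight at 37C and 5% CO2 preceded fluorescence measurement at 540/590nm.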

Assay [9] can be described thus: qHTS assay to test for compound auto fluorescence at 535 nm (green) in HEK293 cell free culture (AID 720682). The procedure, abridged:
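Using fluorescein as calibrant, autofluorescence was quantified at 485/535 nm in cell-free DMEM containing 10% FBS after pintool addition of compound or vehicle.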

The nature of assay [10]: qHTS assay to test for compound auto fluorescence at 590 nm (red) in HEK293 cell free culture (AID 720683). An outline of the steps: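 Tox21 10K library compounds were pinned into cell-free DMEM with 10% FBS and fluorescence was read at excitation 540 nm. Activity is expressed as Rose Bengal sodium equivalency.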
The nature of assay [11]: qHTS assay to test for compound auto fluorescence at 590 nm (red) in HepG2 cell free culture (AID 720684). The procedure, abridged:
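Readout: intrinsic compound fluorescence at 590 nm emission after 540 nm excitation, scaled to Rose Bengal sodium. Matrix was cell-free MEM with 10% FBS; DMSO vehicle wells served as control.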

The nature of assay [12]: qHTS assay to test for compound auto fluorescence at 460 nm (blue) in HepG2 cell free culture (AID 720685). Further: potency means the concentration at half of the fitted maximal effect. An outline of the steps: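 Cell-free plates of MEM plus 10% FBS received 23 nL compound or DMSO vehicle; blue-channel (405/460 nm) intensity scored against triamterene as reference fluorophore.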
Assay [13] in a line: qHTS assay to test for compound auto fluorescence at 535 nm (green) in HepG2 cell free culture (AID 720686).
The nature of assay [14]: qHTS assay to test for compound auto fluorescence at 460 nm (blue) in HepG2 cells (AID 720687). Further: potency means the concentration at half of the fitted maximal effect. An outline of the steps: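 Cells (2,000/well in MEM with 10% FBS) attached overnight at 37 C, then were exposed to compound or DMSO for 1 hr at 37 C, 5% CO2. Fluorescence read at Ex/Em 405/460 nm, expressed as triamterene-equivalent signal.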
Assay [15] can be described thus: qHTS assay to test for compound auto fluorescence at 535 nm (green) in HEK293 cells (AID 720680).
Assay [16] in a line: qHTS assay for small molecule agonists of the p53 signaling pathway - cell viability (AID 651633; calls by dose curve; further: nearly all actives have a fitted effect of over 30% in size; further: potency means the concentration at half of the fitted maximal effect). The procedure, abridged:
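p53RE-bla cells, seeded at 4,000 per well and rested 5 h at 37 C/5% CO2, received compounds in DMSO for 16 h at 37 C. CellTiter-Glo was then added, and luminescence was read after 30 min at room temperature to gauge cytotoxicity.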

Assay [17] in a line: qHTS assay to test for compound auto fluorescence at 460 nm (blue) in HEK293 cell free culture (AID 720681). The procedure, abridged: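 Test compounds were pinned into cell-free culture medium (DMEM with 10% FBS) and fluorescence was read directly at Ex/Em 405/460 nm. Signals were expressed as fluorescence equivalents of triamterene, with DMSO vehicle as control.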
Assay [18] has as its target Glucocorticoid receptor (Homo sapiens) (UniProt P04150). Description: qHTS assay to identify small molecule agonists of the glucocorticoid receptor (GR) signaling pathway (AID 720691; active means well fitted activation curve with a large enough effect in the signal ratio in the repeat runs, not every such curve was filed as active; the % refers to the signal ratio). An outline of the steps:
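HeLa GR-bla reporter line; cells pre-incubated 4 h, compound in DMSO 18 h at 37 C; LiveBLAzer B/G FRET substrate 2 h RT; fluorescence intensity read-out.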

Assay [19] has the same target. Description: qHTS assay to identify small molecule antagonists of the glucocorticoid receptor (GR) signaling pathway (AID 720692; active means well fitted inhibition curve with a large enough effect in the signal ratio in the repeat runs, not every such curve was filed as active; the % refers to the signal ratio; further: potency means the concentration at half of the fitted maximal effect). The procedure, abridged:
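Read-out: beta-lactamase FRET substrate fluorescence, 2 h at room temperature, in HeLa cells stably carrying a GRE-driven bla reporter. Compounds were co-incubated with 5 nM dexamethasone agonist (final) for 18 h at 37 C.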

Molecules are shown by their SMILES. Several values for one entry are separate records, joined by “and”; a condition that tells them apart may be missing. Equal entries are not always repeated. Inconclusive results are not listed. The source holds several records for some structures; these can differ, active in one and inactive in another. Activity calls are given as the source filed them. Unless noted, the call rests on the fitted dose curve; in most records, active means well fitted curve in the direction sought with a large enough effect in the repeat runs; inconclusive means weak or mixed curves; inactive means no such curve, though single readings can be large; an effect the other way counts as inactive or inconclusive.
Tags describe the fitted curve by direction and shape or compound fluorescence and quenching.

Sequence of Glucocorticoid receptor (Homo sapiens) (P04150 whole entry, looked up): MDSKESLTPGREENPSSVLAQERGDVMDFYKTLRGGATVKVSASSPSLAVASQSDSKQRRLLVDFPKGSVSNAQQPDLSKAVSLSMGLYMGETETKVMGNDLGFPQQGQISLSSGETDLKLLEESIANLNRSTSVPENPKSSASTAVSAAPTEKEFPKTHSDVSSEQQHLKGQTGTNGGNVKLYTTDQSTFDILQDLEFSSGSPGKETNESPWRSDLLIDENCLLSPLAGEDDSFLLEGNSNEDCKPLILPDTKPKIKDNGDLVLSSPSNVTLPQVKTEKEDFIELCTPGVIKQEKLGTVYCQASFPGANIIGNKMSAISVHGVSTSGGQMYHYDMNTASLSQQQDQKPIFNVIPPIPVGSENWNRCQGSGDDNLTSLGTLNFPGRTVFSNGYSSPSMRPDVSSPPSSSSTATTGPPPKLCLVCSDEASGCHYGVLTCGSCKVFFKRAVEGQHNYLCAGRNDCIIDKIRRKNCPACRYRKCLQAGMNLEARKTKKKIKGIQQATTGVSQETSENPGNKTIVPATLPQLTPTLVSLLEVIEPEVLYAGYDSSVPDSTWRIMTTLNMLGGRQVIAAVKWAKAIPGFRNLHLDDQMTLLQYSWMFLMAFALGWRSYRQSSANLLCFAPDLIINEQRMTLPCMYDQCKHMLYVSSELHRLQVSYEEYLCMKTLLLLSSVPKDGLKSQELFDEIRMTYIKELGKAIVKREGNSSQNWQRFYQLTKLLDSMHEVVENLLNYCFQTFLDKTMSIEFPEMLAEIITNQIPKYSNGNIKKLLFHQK

`Nc1ccc2cc3ccccc3cc2c1`: the Potency in [1] was 27.8 µM (active); in assay [4], 1.39 µM (active) and 1.37 µM (active); in assay [7], 44.7 µM [fluorescent] (active); in [12], 39.8 µM [fluorescent] (active); in assay [14], 39.8 µM [fluorescent] (active). In addition, the Potency entry in [2], in assay [3], in assay [6], in assay [9] and in [13] was “inactive” throughout. The call in assay [5], in [8], in assay [10] and in assay [11] was inactive.
Take `O=C(Nc1ccccc1SSc1ccccc1NC(=O)c1ccccc1)c1ccccc1`: the Potency result in assay [1], in assay [6], in assay [7], in assay [15], in assay [9] and in assay [12] was “inactive” in each case. The Potency entry in [13] and in assay [14] was “inactive” in each case. Further, the Potency in assay [4] is 7.74 µM (active) and 15.4 µM (active). The result in assay [5], in assay [8], in assay [10] and in assay [11] was inactive.
With `CCN(CC)CCOc1ccc(/C(=C(\Cl)c2ccccc2)c2ccccc2)cc1`, the Potency in assay [16] was 29.8 µM (active) and 49.6 µM (active). The Potency result in [2], in assay [3], in assay [6], in assay [7], in assay [15] and in [17] was “inactive” each time. For the same compound, the Potency result in assay [9], in assay [12], in assay [13] and in [14] was “inactive” each time. Also, the outcome in assay [8], in [10] and in assay [11] was inactive.
As to `CCN(CC)C(=S)SSC(=S)N(CC)CC`, the Potency in [1] is 11.9 µM (active) and 61.1 µM (active) and 13.7 µM (active); in assay [4], 7.7 µM (active) and 7.02 µM (active). In addition, the Potency result in [3], in assay [6], in [7], in assay [17], in [9] and in assay [12] was “inactive” in each case. Moreover, the Potency entry in assay [13], in assay [14], in [18] and in [19] was “inactive” throughout. Moreover, the compound was called inactive in assay [5], in assay [8] and in [11].
As to `O=C1CC2(CCCC2)CC(=O)N1CCCCN1CCN(c2ncccn2)CC1`, the Potency result in assay [1], in assay [2], in [3], in assay [6], in assay [7] and in assay [15] was “inactive” throughout. Moreover, the Potency result in [9], in assay [12], in assay [13] and in assay [14] was “inactive” each time. In addition, the Potency entry in assay [4] was “inactive and 30.6 µM (active)”. For the same compound, the call in assay [5], in assay [8], in assay [10] and in [11] was inactive.
As to `COc1ccc(CCN2CCC(Nc3nc4ccccc4n3Cc3ccc(F)cc3)CC2)cc1`, the Potency in assay [16] is 26.6 µM (active) and 11.1 µM (active); in assay [2] it was 26.6 µM (active) and 44.2 µM (active); in [3] it was 49.6 µM (active). The compound was called inactive in assay [5], in [8] and in [11]. Also, the Potency result in [6], in [7], in assay [17], in assay [9], in assay [12] and in assay [13] was “inactive” each time. For the same compound, the Potency entry in assay [14] is “inactive”.
On to `c1ccc2cc3c(ccc4ccccc43)cc2c1`, for which the Potency in assay [1] was 68.8 µM (active). The Potency entry in assay [16], in assay [6], in assay [7], in assay [15], in assay [17] and in assay [9] was “inactive” each time. In addition, the Potency entry in assay [12], in [13] and in [14] was “inactive” in each case. For the same compound, the compound was called inactive in assay [5], in [8], in assay [10] and in assay [11].
For the compound `Nc1nc(=S)c2[nH]cnc2[nH]1`, the Potency result in [1], in assay [3], in [4], in assay [6], in assay [7] and in assay [15] was “inactive” throughout. In addition, the Potency result in assay [17], in assay [9], in [12], in [13] and in assay [14] was “inactive” each time. Besides, the compound was called inactive in [5], in assay [8], in assay [10] and in assay [11]. In addition, in [19], the Potency was 23.9 µM (active) and 30.1 µM (active) and 43.6 µM (active).
As to `O=C(Oc1ccccc1)c1ccccc1O`, the Potency result in assay [1], in [2], in [3], in assay [6], in [7] and in assay [9] was “inactive” throughout. For the same compound, the Potency entry in [12], in [13], in [14], in assay [18] and in [19] was “inactive” each time. In addition, the Potency entry in assay [4] was “inactive and 54.5 µM (active)”. Moreover, the compound was called inactive in assay [8], in assay [10] and in assay [11].
In the case of `Cc1c(O)cccc1C(=O)N[C@@H](CSc1ccccc1)[C@H](O)CN1C[C@H]2CCCC[C@H]2C[C@H]1C(=O)NC(C)(C)C`, the Potency result in assay [1], in [3], in assay [6], in [7], in assay [15] and in [17] was “inactive” in each case. Further, the Potency result in assay [9], in assay [12], in assay [13] and in assay [14] was “inactive” throughout. Further, the Potency in assay [2] was 21.1 µM (active) and 23.7 µM (active); in assay [4] it was 10.6 µM (active) and 7.49 µM (active). Moreover, the compound was called inactive in assay [5], in assay [8], in assay [10] and in assay [11].
Consider `CCCCCCCCCCCC[N+](C)(C)C`, for which the Potency entry in assay [1], in [2], in [3], in assay [6], in [7] and in assay [17] was “inactive” in each case. Besides, the Potency result in assay [9], in [12], in [13], in [14] and in assay [18] was “inactive” in each case. Further, the Potency was 61.1 µM (active) in assay [4]; 21.8 µM (active) and 21.9 µM (active) in assay [19]. In addition, the compound was called inactive in assay [5], in assay [8], in [10] and in [11].
In the case of `CCOc1ccc2c(c1)C(C)=CC(C)(C)N2`, the Potency result in assay [1], in assay [2], in assay [3], in assay [4], in assay [6] and in assay [7] was “inactive” each time. In addition, the Potency entry in assay [15], in [17], in assay [9], in [12], in assay [13] and in assay [14] was “inactive” in each case. The compound was called inactive in assay [5], in [8], in [10] and in [11].
Take `NC(=Nc1ccccc1)Nc1ccccc1`: the Potency in [1] is 15 µM (active); in assay [4] it was 3.35 µM (active) and 15.4 µM (active). The Potency entry in [2], in assay [3], in assay [6], in assay [7], in assay [15] and in assay [17] was “inactive” in each case. Moreover, the Potency result in assay [9], in assay [12], in assay [13], in [14], in assay [18] and in assay [19] was “inactive” throughout. For the same compound, the outcome in assay [8] and in assay [11] was inactive.
As for `O=C(O)c1cccc(C(=O)O)c1`, the Potency entry in [3], in [4], in assay [6], in assay [7], in assay [15] and in assay [17] was “inactive” in each case. For the same compound, the Potency result in assay [9], in assay [12], in [13], in [14], in [18] and in [19] was “inactive” in each case. Also, the call in [5], in [8] and in assay [11] was inactive.
